From PubChem BioAssay
TRHR enhancer: qHTS for Small Molecule Agonists and Allosteric Enhancers of Human TRH Receptor: Primary Screen for Enhancers | actives 0.66% (n = 360,000) | enhancement, % at 2 µM | Thyrotropin-releasing hormone receptor (Homo sapiens), P34981 | AID 493056, 2011 | TRHR cells, fluo-8 calcium fluorescence, EC20 TRH enhancement; in the data active = enhancement above about 30%; note: 0% is about no effect
Target sequence (P34981 whole entry, looked up): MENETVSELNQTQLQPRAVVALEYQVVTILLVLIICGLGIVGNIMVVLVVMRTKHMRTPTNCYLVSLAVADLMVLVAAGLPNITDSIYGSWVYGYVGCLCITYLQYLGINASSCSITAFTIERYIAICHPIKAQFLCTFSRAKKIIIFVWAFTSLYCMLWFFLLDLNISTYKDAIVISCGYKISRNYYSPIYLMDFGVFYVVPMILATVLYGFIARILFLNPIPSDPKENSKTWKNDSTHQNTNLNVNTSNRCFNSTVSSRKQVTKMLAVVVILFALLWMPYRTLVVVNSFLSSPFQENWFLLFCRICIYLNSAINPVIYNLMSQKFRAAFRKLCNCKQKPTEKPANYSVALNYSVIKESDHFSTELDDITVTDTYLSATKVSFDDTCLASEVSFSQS
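Enhancer read-out: after compound pinning and an initial kinetic agonist-mode read, an EC20 of TRH (10 nM final) was injected and fluo-8 calcium signal (Ex 480/Em 530) followed at 1 s/cycle for 100 cycles in TRHR-expressing cells.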
D1 agonist: Allosteric Agonists of the Human D1 Dopamine Receptor: qHTS | D(1A) dopamine receptor (Homo sapiens), P21728 | HEK293 T-REx D1 cells, calcium flux, agonist mode | activation, % at 2 µM | actives 1% (n = 360,000); note: 0% is about no effect
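Inducible HEK293 T-REx D1 cells, force-coupled to calcium signalling, were plated at 4000 cells/well with tetracycline and held overnight at 30 C. After no-wash calcium dye loading, compound-evoked calcium rise over 180 s flagged agonists.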
D1 antag: Antagonist of Human D 1 Dopamine Receptor: qHTS; HEK293 TREx D1 cells, calcium flux, dopamine EC80; hits give low values; D(1A) dopamine receptor (Homo sapiens), P21728; activity change, negative = inhibition, % at 10 µM; actives 3.2% (n = 360,000); AID 504652, 2011; in the data active = activity change below about -30%; note: % is set by controls: 0 for no effect and ±100 for the full control effect
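Kinetic fluorescence of a calcium dye serves as the read-out. D1-expressing Hek293 Trex cells, induced overnight at 30 C, are exposed to compound for 180 s before an EC80 dopamine addition, then read 180 s further.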
D1 PAM: Potentiators of Human D1 Dopamine Receptor: qHTS; D(1A) dopamine receptor (Homo sapiens), P21728; HEK293 TREx D1 cells, calcium flux, dopamine EC20 potentiation; potentiation, % at 10 µM; actives 0.036% (n = 360,000); AID 504651, 2011; in the data active = potentiation above about 30%; note: 0% is about no effect
TRHR ag: qHTS for Small Molecule Agonists and Allosteric Enhancers of Human TRH Receptor: Primary Screen for Agonists | Thyrotropin-releasing hormone receptor (Homo sapiens), P34981 | TRHR cells, calcium flux fluo-8, FDSS agonist mode | activation, % at 2 µM | actives 0.18% (n = 360,000); note: 0% is about no effect
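Fluo-8-loaded TRHR cells; 10 s baseline, compound added, kinetic Ca2+ fluorescence read 1/s, agonist mode.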
Numbers without * were called inactive; / = no result shown; ! = a repeat was not active. An excerpt weighted towards active compounds, which were near 4.6% of everything screened. Cut-off read from the data, not from the text of the source, unless noted: active = activation above about 30%; inactive = the rest.

SMILES | TRHR enhancer | D1 agonist | D1 antag | D1 PAM | TRHR ag
COc1ccc(C2C=C(c3ccc(F)cc3)Nc3nc(-c4ccc(Cl)cc4)nn32)cc1 (stereo not given) | 6.9 | 38.3* | 9.4 | -4.2 | -1.0
Cc1[nH]c2ccc(F)cc2c(=O)c1SC(F)(F)C(F)F | -8.0 | 20.4 | -42.4* | -1.1 | 0.2
Cc1ccc(C(=O)NNC(=S)Nc2cccc3ccccc23)s1 | -1.5 | 3.3 | -37.0* | -18.5 | -0.1
Cn1c(=O)oc2cc(S(=O)(=O)N3CCCC(C(=O)N4CCN(c5ccc(Cl)cc5)CC4)C3)ccc21 (stereo not given) | -1.8 | 9.4 | -33.6* | -2.5 | -0.7
COC(=O)c1nc(NC(=O)c2ccccc2Br)n[nH]1 | -1.6 | -0.4 | -21.7 | -5.1 | 0.8
CC(C)Cn1c(=S)[nH]c2cc(C(=O)NCc3ccccc3F)ccc2c1=O | -0.6 | 13.6 | -33.1* | -5.8 | -0.1
Cn1cc(-c2cc3n(n2)CCC(=O)N3CCCC(=O)NCc2ccc(F)cc2)c2ccccc21 | -1.7 | -0.2 | -32.7* | -3.1 | -1.1
Cc1sc2ncnc(N3CCC(C(=O)NNC(=O)COc4ccccc4F)CC3)c2c1C | -1.3 | 5.2 | -40.3* | 2.9 | -0.6
Cc1ccc(CN(Cc2ccco2)C(=S)NCC(=O)NCc2cccnc2)cc1 | 3.3 | -1.3 | 8.5 | 8.5 | 1.4
C#CC(CC)(CC)NC(=S)Nc1ccc(S(N)(=O)=O)cc1 | 3.5 | 2.2 | -42.7* | -0.6 | 0.1
O=C(NCc1nnc(SCC(=O)N2CCC(Cc3ccccc3)CC2)o1)c1ccccc1F | -0.4 | 33.3* | -10.5 | -0.8 | -0.1
Cc1ccsc1/C=N/NC(=O)c1cc(-c2ccncc2)nc2ccccc12 | 35.9* | 2.0 | -0.6 | -6.0 | -0.6
COc1cc(/C=C2\CC/C(=C\c3ccc(OCCO)c(OC)c3)C2=O)ccc1OCCO | 27.9 | 99.3* | 0.5 | -1.5 | 113.6*
Cc1ccc(OCC(=O)Nc2cc(C)on2)c([N+](=O)[O-])n1 | -5.2 | 1.0 | 4.5 | 4.6 | 1.1
COc1ccccc1CNC(=O)/C=C/c1cc2c(cc1Br)OCO2 | -0.2 | 7.9 | -30.2* | -1.0 | 0.4
COc1cccc(-c2nn(-c3ccccc3)cc2C(=O)O)c1 | -1.9 | 4.3 | 6.2 | -3.1 | 0.0
CCOC(=O)c1cc(OC(=O)c2cc(Cl)ccc2OC)n(-c2ccccc2)n1 | 6.1 | 1.9 | 3.5 | -3.3 | -0.4
O=C(Oc1ccccc1)c1ccc(COC(=O)c2cnccn2)cc1 | -8.0 | 7.4 | -14.3 | -7.6 | -0.8
COCCOc1ccc(C(F)(F)F)cc1NC(=O)COC(=O)c1cc[n+]([O-])cc1 | 12.6 | 6.0 | -17.3 | -4.0 | 0.2
CCOC(=O)c1sc(NC(=O)c2ccc(Cl)s2)cc1C | 6.1 | 1.6 | 2.5 | -7.4 | 0.3
O=C(CSc1cccc2cccc(Cl)c12)NC1=NCCS1 | 8.8 | 2.2 | -4.4 | -5.1 | 0.7
Cc1ccc(-n2nc3c(c2NC(=O)c2ccc4c(c2)OCO4)CS(=O)C3)c(C)c1 (stereo not given) | -13.7 | 1.1 | -51.5* | 2.3 | 0.0
COc1ccc(NC(=O)Cn2nnc(C(=O)Nc3ccccc3C)c2N)cc1 | 3.5 | 1.4 | -64.4* | -5.8 | 0.1
COc1ccc([N+](=O)[O-])cc1NC(=O)Nc1cccc(Cl)c1 | -1.9 | 5.5 | -40.6* | -3.2 | 0.0
COc1cc(CN2CCN(CCCc3ccccc3)CC2CCO)cc(OC)c1 (stereo not given) | -7.3 | 3.3 | 1.6 | 1.6 | -3.0
SMILES | TRHR enhancer | D1 agonist | D1 antag | D1 PAM | TRHR ag
CNCCCOc1ccc(C(C)(C)c2ccccc2)cc1 | 15.0 | 53.2* | 6.7 | 3.8 | 6.9
CC1CCCCC12NC(=O)N(CC(=O)N1CCN(S(=O)(=O)Cc3ccccc3)CC1)C2=O (stereo not given) | 8.6 | 0.8 | -35.3* | -5.3 | 0.6
CCCN1CCN(c2ncnc3sc(C(=O)Nc4cccc(Cl)c4C)c(C)c23)CC1 | 12.2 | -1.8 | 1.7 | 1.0 | 0.3
CCOc1ccccc1-n1nnnc1SCc1nc2ccccc2s1 | -10.9 | 12.7 | -31.3* | -2.5 | 0.1
COCCCN(C(=S)Nc1cc(Cl)cc(Cl)c1)C(C)c1ccncc1 (stereo not given) | -1.0 | 1.0 | -53.1* | -3.4 | 0.2
COc1ccc(O)c(C(=O)c2cnc3c(c2)c(C)nn3C)c1 | 6.9 | 4.1 | 7.3 | -5.2 | -0.3
Cn1c(SCc2cccc3ccccc23)nnc1-c1ccco1 | -3.5 | 1.2 | -6.9 | -4.1 | -0.7
Cc1ccc(S(=O)(=O)NCc2ccc(C(=O)NCCCN3CCC(Cc4ccccc4)CC3)cc2)cc1 | 4.9 | 29.9 | -82.8* | -14.7 | 0.0
Cc1ccc(NC(=O)CN(C)S(=O)(=O)c2cccs2)cc1C | 9.9 | 9.0 | -10.1 | -7.9 | -1.0
COc1ccc(/C=C(/NC(=O)c2ccccc2)C(=O)N/N=C/c2ccc3c(c2)OCO3)cc1OC | -0.2 | 0.5 | -21.3 | -6.5 | -0.4
Cc1ccc(-c2nc3ccsc3c(=O)o2)cc1 | 12.7 | -0.8 | -87.1* | -0.3 | 0.3
CC(C)Oc1ccc(C(=O)NCC(=O)O)cc1 | 4.3 | 3.7 | 0.3 | -0.7 | 1.0
COc1cc(CNCc2ccccc2)cc(Cl)c1OC | 3.2 | 5.3 | -1.4 | -9.7 | -0.5
Cc1ccc(OCC(=O)NC(C)c2ccc(Cl)c(Cl)c2)c([N+](=O)[O-])n1 (stereo not given) | -5.5 | 9.5 | -35.6* | -8.2 | -0.3
COc1cccc(CNS(=O)(=O)c2cc3c4c(c2)CCC(=O)N4CCC3)c1 | 10.9 | 10.7 | -8.3 | 0.1 | -0.6
CCOc1ccccc1CNC(=O)CCCn1ncn2c(cc3occc32)c1=O | -4.1 | 0.6 | -39.5*! | -1.8 | 0.5
CC(NC(=O)c1cc2sccc2n1C)c1ccc2c(c1)OCCO2 (stereo not given) | 1.4 | 5.7 | -6.5 | 2.9 | 0.6
COc1ccc(N2C(=O)C(Cl)=C(Oc3cccc(OC)c3)C2=O)cc1 | -5.5 | 0.0 | -8.6 | -6.0 | 0.5
COc1ccc(C(CCNCc2ccc(N(C)C)cc2)c2ccccc2)cc1 (stereo not given) | 5.6 | 28.5 | 4.2 | -0.5 | 1.3
CN(C)Cc1nnnn1-c1ccccc1 | 4.8 | 0.7 | 3.9 | 8.4 | 0.6
Cc1ccc(NC(=O)NC(=O)CSc2n[nH]c(N)n2)c(C)c1 | -8.5 | 4.0 | 3.1 | -1.4 | 0.1
COc1ccc(N2CCN(c3ncnc4c3nc3n4CCCCC3)CC2)cc1 | 0.5 | 9.3 | -35.1* | -4.5 | -0.5
CCOc1ccc(N2CC(C(=O)Nc3ncccc3C)CC2=O)cc1 (stereo not given) | -3.8 | 2.1 | -0.8 | 2.8 | 1.3
